Data: PubChem BioAssay (EPA / NIEHS)
Active and inactive are the calls of the source. How the source made its calls: active means hit-call score of the fitted dose curve at least 0.9, where 1 is the maximum; inactive means score below 0.9.

The molecules below were run on Interleukin-1 alpha (IL1a), IL1A (gene 3552) (assay: BSK_KF3CT_IL1a: BioMAP Diversity Plus: KF3CT Assay for Interleukin-1 alpha (IL1a) Biomarker Activity (AID 2283070)). Conditions: primary human keratinocytes with fibroblasts; actives raise or lower the signal.
In short: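 Primary skin co-culture (keratinocytes, foreskin fibroblasts), 24 h exposure; ELISA for IL-1a; bidirectional curve fit vs DMSO.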
For `NC(=O)N(O)[C@@H]1COc2cc(OCc3ccccc3)ccc21`, the outcome was “inactive”. In the case of `c1ccc(C(O[C@@H]2CCCN(CCc3ccc4c(c3)OCO4)C2)c2ccccc2)cc1`, the outcome is reported as “inactive”. With `CCCOc1ccc(S(=O)(=O)N2CCN(CC)CC2)cc1-c1nc2c(CC)n(Cc3ccccn3)nc2c(=O)[nH]1` the outcome was “inactive”. `CCCCOC(=O)c1ccccc1` was tested, and the outcome was “inactive”. In the case of `COS(C)(=O)=O`, the outcome is reported as “inactive”. For `NNC(=O)c1ccncc1`, the outcome was “inactive”. With `CCCCC(CC)C(=O)OCCOCCOCCOC(=O)C(CC)CCCC` (stereo not drawn) the outcome was “inactive”. `O=S(=O)(O)c1ccc(N=Nc2c(O)ccc3cc(S(=O)(=O)O)ccc23)cc1` was tested, and the outcome was “inactive”. `Cn1c(=O)c2[nH]cnc2n(C)c1=O` was tested, and the outcome was “inactive”. In the case of `CCN(CC)C(=S)SSC(=S)N(CC)CC`, the AC50 is reported as 13.4 µM (active). With `OC[C@H]1O[C@@H]2O[C@H]3[C@H](O)[C@@H](O)[C@@H](O[C@H]4[C@H](O)[C@@H](O)[C@@H](O[C@H]5[C@H](O)[C@@H](O)[C@@H](O[C@H]6[C@H](O)[C@@H](O)[C@@H](O[C@H]7[C@H](O)[C@@H](O)[C@@H](O[C@H]1[C@H](O)[C@H]2O)O[C@@H]7CO)O[C@@H]6CO)O[C@@H]5CO)O[C@@H]4CO)O[C@@H]3CO` the outcome was “inactive”. With `OC(CCl)CCl` the outcome was “inactive”. With `C=CCc1cc(S(=O)(=O)c2ccc(O)c(CC=C)c2)ccc1O` the AC50 was 30 µM (active). For `c1ccc2c(c1)-c1cccc3c1c-2cc1ccccc13`, the outcome was “inactive”. With `CCCC(CCC)C(=O)O` the outcome was “inactive”. In the case of `CC1(C)C(=O)N(Cl)C(=O)N1Cl`, the outcome is reported as “inactive”. For `Cc1ccc(S(=O)(=O)NC(=O)NN2CCCCCC2)cc1`, the outcome was “inactive”. `COc1cc2c(c(OC)c1OC)-c1ccc(OC)c(=O)cc1[C@@H](NC(C)=O)CC2` was tested, and the outcome was “inactive”. For `Cc1cccc(O)c1C`, the outcome was “inactive”. `C[C@@H](Oc1ccc(CNC(=O)c2cccnc2Oc2ccc3c(c2)OCO3)c(F)c1)C(=O)O` was tested, and the outcome was “inactive”. With `CCCCCCCCN(C)C` the outcome was “inactive”. `NCC(F)(F)C(F)(F)C(F)(F)C(F)(F)F` was tested, and the outcome was “inactive”. In the case of `NC(=O)NN=Cc1ccc([N+](=O)[O-])o1`, the outcome is reported as “inactive”. With `Cc1ncc([C@@H](CCCCCCc2ccc3c(n2)NCCC3)CC(=O)O)cn1` the outcome was “inactive”. With `Cn1cc[nH]c1=S` the outcome was “inactive”. For `OC(O)(C(F)C(O)(O)C(F)(F)F)C(F)(F)F`, the outcome was “inactive”. `CCCCCCCCCCCCCCCCOS(=O)(=O)O` was tested, and the AC50 was 15.6 µM (active). In the case of `c1ccc2ncccc2c1`, the outcome is reported as “inactive”.
